Drawing on PubChem BioAssay AID1220 (Sanford-Burnham Center for Chemical Genomics, 2008), this text covers inhibition for 66 compounds.

Hit rate of the full screen: of about 190,000 compounds, about 1,300 (0.68%) were called active. The entries come from a sample that favours actives as a whole. A number with no mark means an inactive call. Rule as the data show it: active = inhibition above about 50%; inactive = the rest.

Broadly, the inhibition is the drop in the measured response relative to a control, in per cent.

Sequence of Mannose-6-phosphate isomerase (Homo sapiens) (P34949 whole entry, looked up): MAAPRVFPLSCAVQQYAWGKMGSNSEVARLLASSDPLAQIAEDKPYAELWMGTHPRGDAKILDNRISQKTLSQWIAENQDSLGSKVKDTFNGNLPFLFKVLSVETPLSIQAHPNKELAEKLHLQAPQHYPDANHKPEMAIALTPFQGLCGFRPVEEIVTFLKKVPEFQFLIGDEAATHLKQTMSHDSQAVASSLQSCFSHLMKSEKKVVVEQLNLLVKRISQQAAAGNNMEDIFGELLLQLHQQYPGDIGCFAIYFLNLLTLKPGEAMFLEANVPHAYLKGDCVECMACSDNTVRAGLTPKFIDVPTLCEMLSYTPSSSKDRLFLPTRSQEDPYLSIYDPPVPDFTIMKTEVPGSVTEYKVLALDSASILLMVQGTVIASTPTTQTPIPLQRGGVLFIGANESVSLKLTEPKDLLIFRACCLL

The test addresses Mannose-6-phosphate isomerase (Homo sapiens) (UniProt P34949). Put plainly: MPI inhibition at elevated mannose 6-phosphate – biochemical, fluorescence intensity, high mannose 6-phosphate, primary screen (AID 1220). Particulars: recombinant PMI enzyme, coupled fluorescence intensity; at 20 µM; stronger effect = higher value.
For `CCOC(=O)N1CCN(C(=O)c2ccc(CN(c3ccccc3)S(C)(=O)=O)cc2)CC1`, the inhibition was -4.3%.
For the compound `CC1(C(=O)O)Sc2[nH]c(=O)sc2C2c3ccccc3OC(=O)C21` (stereo unspecified), the inhibition was 14.1%.
`C=CCNc1nc(N2CCCCC2)c(C#N)c2c1CN(Cc1ccccc1)CC2`: the inhibition is 55.6% (active).
Next, `CCC1(C)COC2(OC1)C(=O)Nc1ccccc12` (stereo unspecified): 8.2%; `Cc1ccccc1N=Cc1c(O)n(-c2nccs2)c(=O)c2ccccc12`: 16.2%; `CCOCCCNS(=O)(=O)c1ccc(NC(=O)C2CC(=O)N(c3ccc(C)cc3)C2)cc1` (stereo unspecified): 6%.
Next, `CNc1cccc2c1C(=O)c1ccccc1C2=O`: 24.4%; `O=c1c2ccccc2ncn1CCOc1ccccc1[N+](=O)[O-]`: -2.8%; `COc1ccc(CN=CC2=C(O)CC(C)(C)CC2=O)cc1`: 12.4%.
In the case of `O=c1c2ccccc2sn1-c1ccc(S(=O)(=O)N2CCCC2)cc1`, the inhibition was 5%.
Next, `CCOC(=O)c1cnc(SC2CC(=O)N(c3ccccc3)C2=O)nc1N` (stereo unspecified): 0.1%; `COc1cc(/C=C(\C#N)C(=O)NCCc2ccccc2)cc(OC)c1O`: 57.6% (active); `O=C(c1cc2ccccc2o1)N1CCCC1`: -0.3%.
For the compound `Cc1ccc(-c2ccc(=O)n(CC(=O)NCCN3CCCCC3C)n2)cc1` (stereo unspecified), the inhibition was 60.7% (active).
Turning to `O=C(CN1CCCCC1)N1c2ccccc2Oc2ccccc21`, the inhibition was -7.7%.
Take `COc1nc(OC)nc(N2CCC(C(=O)NC3CCCCCC3)CC2)n1`: the inhibition was 1.4%.
With `CC1CCCC(C)N1/N=C/c1ccc(Cl)cc1` (stereo unspecified), the inhibition is -10.4%.
Next, `COC(=O)Cc1csc(Nc2ccc(F)c(Cl)c2)n1`: -0.3%; `COc1ccc(S(=O)(=O)CCC(=O)N2c3ccccc3CC2C)cc1` (stereo unspecified): 2%; `COc1cc(C2C3C(=O)N(Cc4ccccc4)C(=O)C3ON2c2ccccc2)cc(OC)c1OC` (stereo unspecified): 7.3%.
Next, `Cc1ccc(/C=N/NC(=O)CNC(=O)COc2ccccc2)cc1`: 8.2%; `CCN1C(=O)C2(C(C#N)=C(N)Oc3c2c(C)nn3-c2ccccc2)c2ccccc21` (stereo unspecified): 62.1% (active).
Next, `O=c1cnnc(Nc2cccc(F)c2)[nH]1`: -14.5%.
For `COc1ccc(C)cc1NC(=O)c1ccoc1C`, the inhibition is 3.7%.
Next, `O=C(N/N=C/c1coc2ccccc2c1=O)c1cn(-c2ccccc2)nc1-c1ccc(F)cc1`: -12.2%.
For `Cc1c(Cc2ccc3c(c2)OCO3)sc(NC(=O)c2ccccc2)c1C(N)=O`, the inhibition is 2.7%.
Next, `Cn1c(-c2ccc(F)cc2)cnc1NCc1cc2c(cc1[N+](=O)[O-])OCO2`: 15.7%; `CN(C)c1ccc(/C=N/O)cc1`: 44.3%; `CCOC(=O)N1CCN(C(=O)CSc2ccc3nnc(-c4ccncc4)n3n2)CC1`: 8.4%.
Next, `Oc1cccc(/C=N/Nc2cccc3cccnc23)c1`: 20.3%; `O=C(O)c1ccc(COc2ccc3ccccc3c2/C=C2/NC(=O)N(c3ccccc3)C2=O)cc1`: 22.6%.
Consider `COCCNC(=O)/C(C#N)=C/c1cc(C)n(C2CCCCC2)c1C`, for which the inhibition is -6.4%.
As for `Cc1nn(CC(=O)Nc2sc3c(c2C#N)CCC(C(C)(C)C)C3)c(C)c1[N+](=O)[O-]` (stereo unspecified), the inhibition is 21%.
Take `CN(C(=O)c1c(Br)cnn1C)C12CC3CC(CC(C3)C1)C2`: the inhibition was -2.3%.
Next, `COc1ccc2nc(SC)c(C#N)cc2c1`: 52.1% (active).
As to `O=c1cc(CO)oc(C(Nc2cccc([N+](=O)[O-])c2)c2ccccn2)c1O` (stereo unspecified), the inhibition is 28.5%.
Take `Cc1ccc(Cl)cc1-c1ccc(C=Nc2ccc(N3CCOCC3)cc2)o1`: the inhibition is 52.4% (active).
Next, `COc1ccc(N2C(=O)CSC(c3ccccc3)C2=O)cc1` (stereo unspecified): 4.1%.
Next, `O=Cc1ccc(O)c(O)c1`: -5%; `CSc1ccc(/C=N/NC(=O)CNc2cccc3ccccc23)cc1`: 17.1%.
Turning to `O=C(CSc1nnc(-c2cccs2)n1-c1ccccc1)c1ccc2c(c1)OCCO2`, the inhibition was 6.2%.
In the case of `Cc1ccc2nc(-c3cccnc3)c(Nc3ccccc3C)n2c1`, the inhibition is 4.7%.
As for `CCN(C(=O)COc1cccc2cccnc12)C1CCS(=O)(=O)C1` (stereo unspecified), the inhibition was 63.2% (active).
Turning to `O=C(NC(c1ccc(Cl)cc1)c1cc(Cl)c2cccnc2c1O)c1cccnc1` (stereo unspecified), the inhibition is 2.3%.
Consider `Nc1nc(SCC(=O)NCCCO)nc2sc3c(c12)CCC3`, for which the inhibition is 57% (active).
With `CCOC(=O)/C(C#N)=C/c1ccc(SC)cc1`, the inhibition is -6.5%.
Turning to `Cc1c(Cl)cccc1NC(=O)CSc1nnc(CCNC(=O)OC(C)(C)C)o1`, the inhibition was 3.7%.
Turning to `O=C(Nc1nc(-c2cccs2)cs1)c1ccco1`, the inhibition is 12.4%.
Next, `CC(C)C(c1nnnn1Cc1ccc(F)cc1)N1CCSCC1` (stereo unspecified): 4.6%; `COc1cc(OC)c(C2CC(=O)N3CN(c4ccccc4)CSC3=C2C#N)cc1OC` (stereo unspecified): 31.4%; `COc1ccc(OC)c2c1CCC2=O`: -2.6%.
Regarding `Cc1ccc(-c2csc(NC(=O)COc3ccc(N(C)S(=O)(=O)c4ccc(C)cc4)cc3)n2)cc1`, the inhibition was 8.1%.
Next, `Cc1nn(C)c(C)c1NC(=O)CC12CC3CC(CC(C3)C1)C2`: -1.3%.
Next, `CSc1ccc(C#N)cc1NC(=O)c1ccccc1C`: -2.5%; `c1ccc(CN2CCN(C3=Nc4cccc5cccc3c45)CC2)cc1`: 21.9%; `Nc1ccc(NC(=O)c2ccco2)c(Cl)c1`: -1.2%.
As to `Cc1ccc(C(=O)NCc2ccco2)cc1S(=O)(=O)Nc1cccc(C)c1C`, the inhibition was 0.8%.
Next, `COc1oc(-c2ccccc2C)nc1C(F)(F)F`: 1.8%; `CCCSc1cc(NCCOC(C)=O)c([N+](=O)[O-])c2nonc12`: 57.6% (active).
Regarding `NS(=O)(=O)c1ccc(CCNC(=O)NC2(C(F)(F)F)Oc3ccccc3O2)cc1`, the inhibition was -9.2%.
With `CC(=O)NC(=S)Nc1ccc(S(=O)(=O)N2CCOCC2)cc1`, the inhibition was -4.7%.
Next, `CCOC(=O)N1CCN(Cc2c(NC(=O)c3ccco3)sc(C)c2C)CC1`: 3.6%; `O=C1CCCC(O)=C1C=NCc1ccccc1`: -2.2%; `O=C(O)CNC(=O)CC1S/C(=N/N=C2/NC(=O)CS2)NC1=O` (stereo unspecified): 29.5%.
In the case of `COc1cc(CN2CCN(Cc3ccc(SC)cc3)CC2)cc(OC)c1O`, the inhibition is 62.1% (active).
Next, `CCCS(=O)(=O)c1cn2cccc(N)c2c1S(=O)(=O)CCC`: 4%.
